A number with no mark means an inactive call. Inconclusive results are not listed. The source made the active and inactive calls. Unless noted, no rule for the calls is given here.

In test [1] the test system is HIV-1 nucleocapsid protein NCp7 (binding to TG oligonucleotide). The experiment in a line: HIV Nucleocapsid (AID 346).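 Also: potency is read from the fitted curve at half-maximal effect; potency is for inhibitors that block NC binding and lower polarization.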 Particulars: HIV-1 NC / fluorescein-TGTGTGTG probe, fluorescence polarization. Put shortly: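 Fluorescence polarization readout: labelled TG4xF oligo (10 nM) with 100 nM nucleocapsid protein, high-salt (250mM NaCl) Hepes pH 7.5 buffer containing zinc and fresh reducing agents. Compounds added by pin tool; incubation 1 hr, room temperature.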

Test [2] concerns the target Lysosomal acid glucosylceramidase (Homo sapiens) (UniProt P04062). As to the kind of experiment: Glucocerebrosidase-p2 (AID 348; in the data active = potency below about 10 µM; also: potency is read from the fitted curve at half-maximal effect). The note with it: purified GBA, blue fluorogenic substrate, 40 min. Summed up: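 Compounds titrated from 0.6 nM upwards against 0.2 nM enzyme in pH 5.9 citric acid/KH2PO4, taurocholate, tween-20; blue fluorogenic substrate 80 uM, 40 min room temperature, stopped and read Ex 365/Em 440 for AC50.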

A short description of test [3]: AP1 Signaling Pathway (AID 357; active = well fitted curve in either direction with a large enough effect, not every such curve was filed as active; also: % is scaled to controls: 0 for no effect and ±100 for the full control effect). The note with it: ME-180 AP-1-bla reporter, EGF-induced, beta-lactamase ratio, 5 h; at 7.69 µM (top of the series) unless noted. Put shortly: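 ME-180 cells with beta-lactamase reporter under AP-1 response element, stimulated with EC50 EGF; compounds tested in titration series, 5 h at 37 °C. CCF4 substrate added 2.5 h at room temperature; 460/530 nm emission ratio gave %activity and AC50.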

Test [4] has as its target Cytochrome P450 1A2 (Homo sapiens) (UniProt P05177). As to the kind of experiment: p450-cyp1a2 (AID 410; calls by dose curve; also: potency is read from the fitted curve at half-maximal effect;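 as to activity change, negative = inhibition: -100% = full effect of reference inhibitor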). The note with it: recombinant CYP1A2, luciferin-ME demethylation, luminescence; series mostly up to 11.4 µM. Summed up: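 Luminescent readout of luciferin formed from Luciferin-ME by human CYP1A2; data normalized against complete inhibition by 57 uM furafylline. Enzyme 20nM, substrate 100uM at Km, 100mM KPO4 buffer, 60 min reaction at room temperature.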

The nature of test [5]: NFAT Signaling Pathway (AID 444; active = well fitted curve in either direction with a large enough effect, not every such curve was filed as active;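 also: carbachol stimulus at about its EC50 of 1 µM final; % is scaled to controls: 0 for no effect and ±100 for the full control effect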). Particulars: Jurkat NFAT-bla M1, carbachol, beta-lactamase ratio, 5 h; at 7.69 µM (top of the series) unless noted. Summed up:
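Jurkat cells with NFAT-driven β-lactamase reporter and co-expressed M1 receptor, stimulated with carbachol (final 1 uM, ~EC50), compound titration, 5 h at 37 °C. CCF4 loaded 1 h at RT; 460/530 nm ratio gave %activity and AC50.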

Test [6] can be described thus: Stat Signaling Pathway (AID 446; active = well fitted curve in either direction with a large enough effect, not every such curve was filed as active;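 also: ME-180 cervical cancer cells given 40 pM IL-6 alongside compound; SIE-controlled beta-lactamase reporter measured as 460/530 nm FRET emission ratio; % is scaled to controls: 0 for no effect and ±100 for the full control effect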). The note with it: ME-180 (cervical carcinoma) SIE beta-lactamase reporter, IL-6 stimulated, 5 h; at 7.69 µM (top of the series) unless noted. Put shortly: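 IL-6/STAT signaling read in ME-180 cells via an SIE beta-lactamase reporter. Stimulus was 40 pM IL-6 (its AC50) for 5 hrs, so both activation and inhibition register.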
Test [7] has as its target Glucocorticoid receptor (Homo sapiens) (UniProt P04150). As to the kind of experiment: GR-GFP Redistribution (AID 450;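 active = compounds whose dose series gives a full or clear partial fitted curve of increased nuclear translocation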; also: potency is read from the fitted curve at half-maximal effect). The note with it: U2OS GR-GFP nuclear translocation, laser cytometry, 2 h.
Test [8] has the same target. The experiment in a line: GR-EFC Redistribution (AID 451; calls by dose curve; also: potency is read from the fitted curve at half-maximal effect). Particulars: CHO-K1 GR-EFC translocation, beta-gal luminescence, 2 h. Summed up: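 CHO-K1 cells expressing nuclear EA and GR-ED fragments of b-gal; compounds titrated up to 46 uM final, 2 h at 37 C. GR nuclear translocation read as complemented b-gal luminescence after 1 h RT detection.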
In test [9] the target is Mitogen-activated protein kinase 10 (Mus musculus) (UniProt Q61831). As to the kind of experiment: JNK3 AlphaScreen Assay (AID 530; active = well fitted curve in either direction with a large enough effect, not every such curve was filed as active;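 also: kinase came from lysate of stimulated human HepG2 cells; signal reports phosphorylation of biotinylated GST-cJun 1-79 at Ser73 with 10 µM ATP; % is scaled to controls: 0 for no effect and ±100 for the full control effect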). The note with it: JNK3 lysate, c-Jun phosphorylation; series mostly up to 57.1 µM. Summed up:
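Pre-activated (IL-1β/TNFα) JNK3 in HepG2 lysates phosphorylates biotin-GST-cJun(1-79), 10 uM ATP; anti-phospho-cJun(Ser73) AlphaScreen read at room temperature, pH 7.6 Tris buffer. Compounds pre-incubated 15 min as titrations.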

Test [10] addresses 3',5'-cyclic-AMP phosphodiesterase 4B (Homo sapiens) (UniProt Q07343). The experiment in a line: qHTS Assay for Inhibitors of PDE-IV (AID 607; active = well fitted activation curve with a large enough effect in the main read-out, with a control signal flat, not every such curve was filed as active; also: % of control where 0% means no effect). Particulars: HEK293 ACTOne CNG channel cells, membrane potential fluorescence; series mostly up to 22.9 µM. Summed up:
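Live HEK293 cells with a modified cyclic nucleotide-gated (CNG) channel report intracellular cAMP via membrane-potential dye fluorescence (ex 535/em 590 nm). Endogenous PDE-IV was targeted. Compounds were tested at up to 22.9 uM final; RO 20-1724 100 uM served as control.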

Sequence of Glucocorticoid receptor (Homo sapiens) (P04150 whole entry, looked up, the tested form may be a part): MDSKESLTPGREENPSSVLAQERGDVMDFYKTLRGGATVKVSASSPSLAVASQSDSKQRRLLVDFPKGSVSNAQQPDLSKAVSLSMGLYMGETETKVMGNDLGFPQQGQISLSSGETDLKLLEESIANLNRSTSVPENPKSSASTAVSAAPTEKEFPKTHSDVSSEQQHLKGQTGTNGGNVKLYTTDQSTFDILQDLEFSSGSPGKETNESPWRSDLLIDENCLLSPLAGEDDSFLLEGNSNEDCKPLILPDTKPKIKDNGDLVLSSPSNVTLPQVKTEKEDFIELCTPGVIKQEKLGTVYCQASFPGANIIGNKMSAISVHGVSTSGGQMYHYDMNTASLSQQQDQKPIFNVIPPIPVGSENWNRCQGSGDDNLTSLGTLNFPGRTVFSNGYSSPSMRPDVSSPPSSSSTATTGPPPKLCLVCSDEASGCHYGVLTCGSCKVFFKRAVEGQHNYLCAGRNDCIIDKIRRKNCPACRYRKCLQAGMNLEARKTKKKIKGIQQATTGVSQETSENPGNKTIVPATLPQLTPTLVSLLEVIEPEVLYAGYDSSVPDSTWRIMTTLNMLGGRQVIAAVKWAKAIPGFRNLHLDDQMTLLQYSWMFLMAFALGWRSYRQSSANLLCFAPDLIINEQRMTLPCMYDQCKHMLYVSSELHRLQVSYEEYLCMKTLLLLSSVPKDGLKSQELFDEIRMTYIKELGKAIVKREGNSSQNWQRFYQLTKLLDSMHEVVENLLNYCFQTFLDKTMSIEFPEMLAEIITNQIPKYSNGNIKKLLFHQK
Sequence of Lysosomal acid glucosylceramidase (Homo sapiens) (P04062 whole entry, looked up): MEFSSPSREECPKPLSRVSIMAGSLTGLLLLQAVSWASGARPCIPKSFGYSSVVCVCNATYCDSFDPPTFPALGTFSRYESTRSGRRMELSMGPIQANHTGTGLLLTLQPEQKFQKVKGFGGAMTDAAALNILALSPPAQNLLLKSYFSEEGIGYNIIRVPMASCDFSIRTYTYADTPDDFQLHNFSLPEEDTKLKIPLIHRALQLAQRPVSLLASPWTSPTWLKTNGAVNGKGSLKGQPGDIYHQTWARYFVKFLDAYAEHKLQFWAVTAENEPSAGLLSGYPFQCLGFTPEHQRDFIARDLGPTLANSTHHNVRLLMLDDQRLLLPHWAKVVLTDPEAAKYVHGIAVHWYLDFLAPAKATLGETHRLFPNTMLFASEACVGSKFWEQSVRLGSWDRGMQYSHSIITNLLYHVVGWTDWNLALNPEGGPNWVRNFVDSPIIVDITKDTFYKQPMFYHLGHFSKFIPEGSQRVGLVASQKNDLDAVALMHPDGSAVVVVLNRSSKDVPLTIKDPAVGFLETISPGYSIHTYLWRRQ
Sequence of Cytochrome P450 1A2 (Homo sapiens) (P05177 whole entry, looked up): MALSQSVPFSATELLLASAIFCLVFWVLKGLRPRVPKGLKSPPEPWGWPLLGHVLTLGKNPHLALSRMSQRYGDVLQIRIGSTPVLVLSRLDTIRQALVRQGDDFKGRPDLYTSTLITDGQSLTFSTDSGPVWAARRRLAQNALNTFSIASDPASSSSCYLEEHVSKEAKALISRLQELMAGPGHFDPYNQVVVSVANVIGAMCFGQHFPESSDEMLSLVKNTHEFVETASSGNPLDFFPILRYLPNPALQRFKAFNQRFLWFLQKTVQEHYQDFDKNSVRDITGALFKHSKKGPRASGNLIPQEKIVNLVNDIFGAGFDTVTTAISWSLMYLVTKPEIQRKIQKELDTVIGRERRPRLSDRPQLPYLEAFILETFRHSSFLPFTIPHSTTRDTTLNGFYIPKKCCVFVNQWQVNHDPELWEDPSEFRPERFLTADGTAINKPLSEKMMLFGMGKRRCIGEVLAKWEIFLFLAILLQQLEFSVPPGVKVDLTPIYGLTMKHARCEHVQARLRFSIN
Sequence of 3',5'-cyclic-AMP phosphodiesterase 4B (Homo sapiens) (Q07343 whole entry, looked up): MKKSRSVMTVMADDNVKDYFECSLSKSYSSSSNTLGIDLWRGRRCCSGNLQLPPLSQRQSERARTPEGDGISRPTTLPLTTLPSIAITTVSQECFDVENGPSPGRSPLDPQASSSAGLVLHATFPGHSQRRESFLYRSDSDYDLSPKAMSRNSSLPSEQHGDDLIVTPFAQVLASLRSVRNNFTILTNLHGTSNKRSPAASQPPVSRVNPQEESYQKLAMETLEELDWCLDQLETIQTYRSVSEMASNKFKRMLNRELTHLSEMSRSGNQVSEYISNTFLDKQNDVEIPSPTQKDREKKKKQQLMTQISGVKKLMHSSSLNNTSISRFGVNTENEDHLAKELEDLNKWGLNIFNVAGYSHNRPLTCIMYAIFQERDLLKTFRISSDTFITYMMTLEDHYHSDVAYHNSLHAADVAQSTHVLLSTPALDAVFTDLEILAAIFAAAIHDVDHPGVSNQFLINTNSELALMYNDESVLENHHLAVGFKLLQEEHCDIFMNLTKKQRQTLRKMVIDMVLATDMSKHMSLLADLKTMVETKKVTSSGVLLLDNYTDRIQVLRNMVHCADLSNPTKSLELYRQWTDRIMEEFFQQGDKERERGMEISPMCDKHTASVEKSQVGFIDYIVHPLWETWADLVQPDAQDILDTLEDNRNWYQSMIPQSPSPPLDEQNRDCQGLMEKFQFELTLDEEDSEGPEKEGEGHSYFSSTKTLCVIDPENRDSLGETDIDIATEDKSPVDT

In the case of `COCCn1c(=O)c(-c2cc(F)cc(F)c2)nc2cnc(Oc3ccc(OC)cc3)nc21`, in test [1], the Potency was more than 20 µM.

As for `COc1ccc(-n2c(=O)cnc3cnc(Oc4ccccc4)nc32)cc1`, the Potency in test [1] is more than 20 µM. The same measure, in the same setting: for `CS(=O)(=O)N1CCC2(CC1)CN(C(=O)Nc1cccc(C#N)c1)C2` the value was more than 20 µM; for `COCC(=O)N1CCC2(CCN(Cc3ccc(C#N)cc3)CC2)CC1`, more than 20 µM; for `COc1ccc(NC(=O)N2CC[C@@]3(CCCN(C(=O)c4cc(C(F)(F)F)cc(C(F)(F)F)c4)C3)C2)cc1`, more than 20 µM. Regarding `COc1ncc2nc(-c3ccc(F)cc3)c(=O)n(C)c2n1`, in test [1], the Potency was more than 20 µM.

On to `CC(=O)N1CCC2(CC1)CN(Cc1cc(C(F)(F)F)cc(C(F)(F)F)c1)C2`, for which the Potency in test [1] was more than 20 µM. On to `O=c1c(CCc2ccccc2)nc2cnc(N3CCNCC3)nc2n1CCc1ccccc1`, for which the Potency in test [1] is more than 20 µM. Still for that read-out and setting: the same measure for `O=C(c1csnn1)N1CCC2(CC1)CN(c1ncccn1)C2`: more than 20 µM; for `COc1ccc(-n2c(=O)c(-c3ccc(Cl)cc3)nc3cncnc32)cc1`: more than 4 µM; for `Cc1noc(C)c1-c1nc(N2CCN(C)CC2)c2ccccc2n1`: more than 20 µM.

For the compound `COc1ccc(-n2c(=O)c(-c3ccc(Cl)cc3)nc3cnc(N4CCOCC4)nc32)cc1`, the Potency in test [1] was more than 20 µM. On to `FC(F)(F)c1ccccc1-c1nc(NC2CCNCC2)c2ccccc2n1`, for which, in [1], the Potency was more than 20 µM. Consider `O=C(c1cccc(F)c1)N1CCC2(CC1)CN(Cc1ccccc1)C2`, for which the Potency in test [1] is more than 20 µM.

`COc1ccc2[nH]cc(CCNc3ncncc3-c3ccc4c(c3)OCO4)c2c1`: in test [1], the Potency was more than 20 µM. As to `COc1cccc(Cn2c(=O)c(-c3cccs3)nc3cnc(OCc4ccccc4)nc32)c1`, the Potency in test [1] was more than 20 µM. As to `CC(=O)N1CCC[C@@]2(CCN(Cc3ccc(C#N)cc3)C2)C1`, in test [1], the Potency is more than 20 µM. `c1cncc(CNc2ncnc3ccc(-c4ccoc4)cc23)c1`: the Potency in [1] was more than 20 µM. As to `CN1CCN(c2ncc3nc(-c4cc(F)cc(F)c4)c(=O)n(-c4ccccc4)c3n2)CC1`, in test [1], the Potency was more than 20 µM. Same read-out and setting: the same measure for `COCCn1c(=O)c(-c2cc(F)cc(F)c2)nc2cnc(N(C)C)nc21`: more than 20 µM; for `COc1ccc(CNc2nc(-c3ccccc3CN(C)C)nc3ccccc23)c(OC)c1`: more than 20 µM; for `COc1cccc(-c2nc(Nc3ccncc3)c3ccccc3n2)c1`: more than 20 µM. As for `COc1ccc(C(=O)N2CCC[C@@]3(CCN(Cc4ccc(C#N)cc4)C3)C2)cc1`, in test [1], the Potency is more than 20 µM. As to `CCNc1ncc2nc(-c3cc(F)cc(F)c3)c(=O)n(CCC#N)c2n1`, the Potency in test [1] was 19.8 µM. Turning to `O=C(Oc1ccccc1)N1CCC2(CC1)CCN(c1cccc(-c3ccccc3)c1)CC2`, the Potency in [1] is more than 20 µM. In the case of `CN(Cc1ccco1)c1ncnc2ccc(-c3ccc4c(c3)OCO4)cc12`, in test [1], the Potency was more than 20 µM. Take `COc1cccc(-c2nccc(N(C)Cc3ccco3)n2)c1`: in test [1], the Potency is more than 20 µM. For `COCC(=O)N1CCC[C@@]2(CCN(Cc3cc(C(F)(F)F)cc(C(F)(F)F)c3)C2)C1`, the Potency in [1] is more than 20 µM.

`CN1CCN(c2ccnc(-c3ccc(N(C)C)cc3)n2)CC1`: in test [1], the Potency is more than 20 µM.

In the case of `COc1ncc2nc(-c3ccc(Cl)cc3)c(=O)n(C[C@H]3CCCO3)c2n1`, the Potency in [1] is more than 20 µM. With `COCCn1c(=O)c(-c2cn(C)c3ccccc23)nc2cnc(N3CCOCC3)nc21`, the Potency in test [1] was more than 20 µM. Consider `CN1CCN(c2ncc3nc(CCc4ccccc4)c(=O)n(C4CC4)c3n2)CC1`, for which the Potency in [1] is more than 20 µM.

As to `CN(C)Cc1ccccc1-c1nccc(N(C)C)n1`, in test [1], the Potency is more than 20 µM. `CNc1nc(-c2ccc(C(=O)N(C)C)cc2)nc2ccccc12`: the Potency in test [1] is more than 20 µM. In the case of `O=C(c1csnn1)N1CCC2(CCCN(c3ccc(-c4ccccc4)cc3)C2)CC1`, the Potency in test [1] is more than 20 µM.

With `COCCNc1nc(-c2c(C)noc2C)nc2ccccc12`, the Potency in [1] is more than 20 µM. Take `CN(C)c1ncnc2ccc(-c3ccc4c(c3)OCO4)cc12`: in [1], the Potency was more than 20 µM. Consider `Cc1cc[c]([Sb]2[O][C@H]([C@H](O)[C@H](O)C(=O)O)[C@@H](CO)[O]2)cc1`, for which the Potency in [2] is more than 11.4 µM; in [7] it was more than 46 µM; in test [8], more than 9.22 µM. Moreover, the results for the activity change, negative = inhibition in [3], in test [5] and in test [9] were 0.9%, -5.69% and 0.865% [at 11.4 µM], respectively. The Potency result in test [4] is “inactive”. Besides, the activity, negative = inhibition in test [6] is 4.3%. The call in test [10] was inactive. As for `COC(=O)[C@H]1C(=O)[C@H](C(=O)OC)[C@@H]2CC[C@H]1N2C`, the Potency in test [2] was more than 11.4 µM; in [4], 0.794 µM (active); in test [7], more than 46 µM; in test [8], more than 9.22 µM. Further, the values for the activity change, negative = inhibition in test [3], in test [5] and in test [9] were 12.9%, 11.3% and 4.63% [at 11.4 µM], respectively. Further, in test [6], the activity, negative = inhibition was 7.99%. Besides, the outcome in [10] was inactive.

These data come from PubChem BioAssay (NCATS).
